In all, about 290,000 compounds went through this assay and about 3,300 (1.1%) were called active. The sample holds actives, similar compounds and a random draw of the others, so the mix is not that of the screen. No stated cut-off is given here; in the data, active means binding response below about 67% or above about 130%; inconclusive means no clear call, values can overlap the other calls; inactive means in between.
biological target: Mitogen-activated protein kinase kinase kinase 2 (Homo sapiens) (UniProt Q9Y2U5); test: wildtype MEKK2 PB1-MEK5 interaction, increase or decrease – biochemical, multiplex bead flow cytometry, Alexa488-MEK5, primary screen (AID 1531); conditions: Alexa488-MEK5 binding to MEKK2 WT, at 10 µM, actives lie on both sides

SMILES	binding response (% of control)
COC(=O)c1[nH]c2cccc(C)c2c1NC(=O)CN1CCCc2ccccc21	18% [inhibitor] (active)
O=C(COc1cc2oc(=O)c3c(c2cc1Cl)CCC3)NCCCN1CCOCC1	100% (inactive)
O=C(c1cccc([N+](=O)[O-])c1)N1CCN(C(=O)c2ccco2)CC1	99% (inactive)
CC1CN(C(=O)CCC(=O)NCc2cccnc2)c2ccccc2O1 (centres undefined)	103% (inactive)
CCc1cccc(C)c1NS(=O)(=O)c1c(C)nc2sccn2c1=O	101% (inactive)
Cc1ccccc1C1CC(c2cccs2)=NN1S(C)(=O)=O (centres undefined)	16% (active)
COc1ccc(CC(=O)Nc2cc(S(=O)(=O)N3CCCCC3)ccc2N2CCN(C)CC2)cc1	103% (inactive)
O=C(CN(Cc1ccccc1)C(=O)CCC(=O)Nc1ccccn1)NCCc1ccccc1	107% (inactive)
O=C(COc1ccc([N+](=O)[O-])cc1)Nc1ccc(N2CCCC2)cc1	103% (inactive)
CCOC(=O)C1(CCOc2ccccc2)CCN(Cc2cc(OC)c(O)cc2Cl)CC1	126% (inactive)
CC(C)(C)Oc1ccccc1Nc1nc(NCCO)nc(N2CCCC2)n1	103% (inactive)
COc1ccc(CNC(=O)c2nnn(CC(=O)Nc3cc(C)cc(C)c3)c2N)cc1	101% (inactive)
CCOC(=O)c1ccc(NC(=O)c2c(N)n(C)c(=O)[nH]c2=O)cc1	98% (inactive)
CC(=O)NCCC(=O)Nc1nc(-c2ccc3c(c2)OCCO3)cs1	109% (inactive)
O=C(CSc1ccc(-c2ccccn2)nn1)Nc1ccccc1	110% (inactive)
Cc1cc(C)n(CC(O)COc2ccc(C(C)(C)C)cc2)n1 (centres undefined)	107% (inactive)
Cc1c(CCO)sc[n+]1CC(=O)OC12CC3CC(CC(C3)C1)C2	97% (inactive)
C#CCOCCOCCOCCNc1nc(N2CCN(C(=O)[C@H](C(C)C)n3cc(CCO)nn3)CC2)nc(N2CCN(C(=O)[C@H](C(C)C)n3cc(CCO)nn3)CC2)n1	97% (inactive)
Cc1ccc(S(=O)(=O)N(C)C)cc1NC(=O)/C=C/c1cccs1	107% (inactive)
Cc1onc(-c2ccccc2Cl)c1C(=O)OCC(=O)c1ccccc1	-2% [inhibitor] (active)
Nc1nc(Nc2ccccc2)nc(NCCO)c1[N+](=O)[O-]	98% (inactive)
Cc1ccc(-c2nc3ccccc3[nH]2)cc1NC(=O)c1sc2ccccc2c1Cl	98% (inactive)
COCCCN1C(=O)c2ccc(C(=O)OCC(=O)NCc3ccccc3OC)cc2C1=O	101% (inactive)
O=C(CSc1nc(Nc2ccccc2)nc(N2CCOCC2)n1)Nc1cc(Cl)ccc1O	99% (inactive)

SMILES	binding response (% of control)
CCC(C)Sc1nc2c(c(=O)[nH]c(=O)n2C)n1CC(O)COc1cccc2ccccc12 (centres undefined)	107% (inactive)
C=CCC1(C(=O)N(C)Cc2ccccc2)CCN(C(=O)OC(C)(C)C)CC1	94% (inactive)
Cc1nn(CC(=O)NCCc2ccccc2)c(=O)c2cc3occc3n12	111% (inactive)
COCCNC(=O)CSc1nc2sccc2c(=O)n1-c1ccccc1	101% (inactive)
C[n+]1cc(-c2ccccc2)oc1-c1ccccc1	100% (inactive)
Cc1cccc(NC(=S)NCCc2ccc(Cl)cc2)c1C	106% (inactive)
CC1(C)Cc2c(sc(NC(=O)C(=O)N3CCOCC3)c2C#N)CO1	95% (inactive)
O=C(Nc1cccc(-c2cccc(Cl)c2)c1)C1CCN(C2CCC2)CC1	151% (active)
COc1ccc(OC)c(S(=O)(=O)N2CCCC(C(=O)NCCc3ccccc3)C2)c1 (centres undefined)	100% (inactive)
COc1ccc(CCNS(=O)(=O)c2cc3c(cc2C)NC(=O)CO3)cc1OC	98% (inactive)
O=[N+]([O-])c1ccccc1NCc1ccccc1Cl	66% (inactive)
COc1ccc(Cl)cc1-n1c(=S)sc2c(=O)n(-c3ccc(F)cc3)c(SCC(=O)O)nc21	101% (inactive)
Cc1ccc(C)c(CN2CCC(CNC(=O)Nc3ccc(C)c(F)c3)CC2)c1	150% (active)
CC(C)c1ccccc1OCC(O)CN(CC(O)COc1cccc2ccccc12)C(C)C (centres undefined)	181% (active)
CCOC(=O)Cc1csc(NC(=O)CSc2nc(C)cc(=O)[nH]2)n1	61% [inhibitor] (active)
O=C(NCCCN1CCN(c2ccc(F)cc2)CC1)Nc1ccc([N+](=O)[O-])cc1	140% (active)
COc1ccc(C2CC(c3cccs3)=NN2c2nc(C)c(C(C)=O)s2)cc1OC (centres undefined)	63% [inhibitor] (active)
CC(=O)Nc1ccc(C(=O)Nc2nc(-c3cc(C)n(Cc4ccccc4)c3C)cs2)cc1	107% (inactive)
COc1ccc2nc(C)cc(Nc3cccc(C(=O)O)c3)c2c1	110% (inactive)
CCCCOC(=O)Cn1c(=N)n(CCN(CC)CC)c2ccccc21	106% (inactive)
O=C(Nc1ccccc1[N+](=O)[O-])C1C(c2ccccc2)=C1c1ccccc1	97% (inactive)
O=C1N[C@H](Cc2ccccc2)C(=O)N[C@H]1Cc1cn(S(=O)(=O)c2ccccc2)c2ccccc12	102% (inactive)
O=C(Nc1cccc(-c2nc3ccccc3[nH]2)c1)c1ccc(C(=O)Nc2cccc(-c3nc4ccccc4[nH]3)c2)cc1	63% [inhibitor] (active)
C#CCOCCOCCOCCNc1nc(N2CCN(C(=O)C(Cc3ccc(O)cc3)n3cc(C(N)CC(C)C)nn3)CC2)nc(N2CCN(C(=O)C(Cc3ccc(O)cc3)n3cc(C(N)C(C)CC)nn3)CC2)n1 (centres undefined)	147% (active)

SMILES	binding response (% of control)
CC1CCC2CCCCC2N1C(=O)c1cc([N+](=O)[O-])cc([N+](=O)[O-])c1 (centres undefined)	97% (inactive)
CC(=O)N(CCCN(C)C)c1nc2ccc(C)cc2s1	104% (inactive)
Cc1cc([N+](=O)[O-])ccc1NC(=O)c1ccc(NC(=O)C(C)C)cc1	101% (inactive)
COC(C/C=C/C(=O)[C@@H](C)OCc1ccccc1)OC	99% (inactive)
CC(=O)Nc1cccc(OCC(=O)/C=C2\N(C)c3ccccc3C2(C)C)c1	63% [inhibitor] (active)
CS(=O)(=O)N(Cc1nc2sc3c(c2c(=O)[nH]1)CCCC3)C1CCCCC1	99% (inactive)
COc1ccc(CNC(=O)C2CCN(S(=O)(=O)c3ccc(SC)cc3)CC2)cc1	105% (inactive)
COc1ccc(N2CCN(C(=O)C3CCN(C(=O)c4ccccc4Cl)CC3)CC2)cc1	97% (inactive)
O=C(NCCc1ccccc1)C1CC1	103% (inactive)
Cc1cccc(N2CCN(C(=O)COCc3cc(-c4ccc5c(c4)OCO5)on3)CC2)c1C	100% (inactive)
CCOC(=O)CCc1c(C)c(C#N)c2[nH]c3ccccc3n2c1=O	106% (inactive)
CN(C)CCCN(C(=O)c1ccc(S(=O)(=O)N2CCCc3ccccc32)cc1)c1nc2ccc(F)cc2s1	232% (active)
Cc1ccccc1Cn1c(=O)[nH]c2ccccc21	48% (inactive)
C=CC1=C(C(=O)O)N2C(=O)[C@@H](NC(=O)/C(=N/OCC(=O)O)c3csc(N)n3)[C@H]2SC1	98% (inactive)
CCOC(=O)C1CCN(c2ccc(C(=O)O)cc2[N+](=O)[O-])CC1	101% (inactive)
CCOC(=O)c1c(-c2ccccc2)oc2cc(Br)c(O)c(C=O)c12	94% (inactive)
CC1CCCC(C)N1C(=O)CSc1nnnn1C1CCCC1 (centres undefined)	100% (inactive)
COC(=O)C(C)NC(=O)COc1ccc2ccccc2c1 (centres undefined)	95% (inactive)
CC(C)c1ccc2oc(=O)cc(CN3CCN(Cc4ccccc4)CC3)c2c1	115% (inactive)
CN(Cc1ccccc1)CC(O)COc1ccc(CNCc2cc3ccccc3s2)cc1 (centres undefined)	138% (active)
NS(=O)(=O)c1ccc(NC(=S)N2CCCC2)cc1	100% (inactive)
C=CCNc1nc(N)c([N+](=O)[O-])c(NC2CCCCC2)n1	100% (inactive)
O=C(/C=C/c1ccccc1Cl)Nc1ccc(S(=O)(=O)Nc2ncccn2)cc1	92% (inactive)
O=C(NCc1ccccc1)C1=C[C@@H](c2ccccc2)C[C@@H](OCCCCO)O1	101% (inactive)

SMILES	binding response (% of control)
COC(=O)CN1C(=O)[C@H]2[C@@H](/C=C/c3ccccc3)N3C(=O)CN(CC4CC4)C(=O)[C@@]3(Cc3ccccc3)[C@H]2C1=O	104% (inactive)
COc1ccccc1C(=O)NCc1nnc(SC(C)C(=O)Nc2nccs2)n1C (centres undefined)	105% (inactive)
COc1ccc(CC(=O)N/N=C(\C)c2ccccn2)cc1	99% (inactive)
Cc1c(C)n(Cc2ccc(Cl)cc2)c2ccc(C(=O)NCCCN3CCOCC3)cc12	138% (active)
COc1ccc(S(=O)(=O)N2CCOCC2)cc1C(=O)NC1CCCCC1	104% (inactive)
CCC(C)OC(=O)C(C)Oc1ccc(-c2ccccc2)cc1 (centres undefined)	2% [inhibitor] (active)
Cc1cc(C)c(OCC(=O)N(Cc2cccs2)C2CCS(=O)(=O)C2)c(C)c1 (centres undefined)	101% (inactive)
CCOC(=O)CSc1nc2ccc(C)cc2n2cnnc12	96% (inactive)
CC(C)C(C)NC(=O)COc1ncnc2ccccc12 (centres undefined)	105% (inactive)
CCOC(=O)c1cc2occc2n1CC(=O)N1CCN(C(=O)c2ccco2)CC1	-8% [inhibitor] (active)
Cc1cc(C)c2nc(N(CCN(C)C)C(=O)/C=C/c3cccs3)sc2c1	165% (active)
O=C(NCc1ccccc1Cl)NC(=O)c1csc([N+](=O)[O-])c1	-14% [inhibitor] (active)
CCC(=C/c1sc2ccc3ccccc3c2[n+]1C)/C=C1\Sc2ccc3ccccc3c2N1C	9% [inhibitor] (active)
NS(=O)(=O)c1cccc(NC(=O)CN2CCCc3ccccc32)c1	99% (inactive)
CCC1CCCCN1CCCNC(=O)C1CCC(Cn2c(=O)[nH]c3ccccc3c2=O)CC1 (centres undefined)	110% (inactive)
Cn1ccnc1-c1nnn(-c2ccc(F)cc2)n1	97% (inactive)
Cc1cc(C)cc(C(=O)NC(CC(N)=O)c2ccc(N3CCC(N4CCCCC4)CC3)c([N+](=O)[O-])c2)c1 (centres undefined)	105% (inactive)
COc1cc(NC(=O)NCC2CCN(Cc3ccc(C)cc3)CC2)cc(OC)c1OC	113% (inactive)
COc1ccc(CNC(=O)c2ccc(Br)s2)cc1OC	96% (inactive)
Nc1ccc(S(=O)(=O)Nc2nccc(/C=C/c3ccc(Br)s3)n2)cc1	93% (inactive)
Cc1cn(COC/C=C/c2ccccc2)c(=O)[nH]c1=O	-7% [inhibitor] (active)
O=[N+]([O-])c1ccc(N/N=C/c2ccccc2)cc1	99% (inactive)
